Bioassay records (PubChem BioAssay)
KCNQ2 pot = potentiators of rat KCNQ2 potassium channel. 310,000 tested, 0.54% active. AID 2239, 2010. B-score at 10 µM. CHO-K1 KCNQ2, FluxOR thallium flux fluorescence; hits give high values;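 active = fluorescence ratio B-score at least 3 SD of library B-scores, with initial fluorescence B-score within 3 of them, cut at about 5.3 in these data; same plate scores as AID 2156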;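 also: B-score of peak minus minimum over baseline fluorescence ratio after K+ and Tl+ stimulus; positive B-score means potentiation of KCNQ2 with more thallium influx and brighter signal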
Target sequence (O88943 whole entry, looked up): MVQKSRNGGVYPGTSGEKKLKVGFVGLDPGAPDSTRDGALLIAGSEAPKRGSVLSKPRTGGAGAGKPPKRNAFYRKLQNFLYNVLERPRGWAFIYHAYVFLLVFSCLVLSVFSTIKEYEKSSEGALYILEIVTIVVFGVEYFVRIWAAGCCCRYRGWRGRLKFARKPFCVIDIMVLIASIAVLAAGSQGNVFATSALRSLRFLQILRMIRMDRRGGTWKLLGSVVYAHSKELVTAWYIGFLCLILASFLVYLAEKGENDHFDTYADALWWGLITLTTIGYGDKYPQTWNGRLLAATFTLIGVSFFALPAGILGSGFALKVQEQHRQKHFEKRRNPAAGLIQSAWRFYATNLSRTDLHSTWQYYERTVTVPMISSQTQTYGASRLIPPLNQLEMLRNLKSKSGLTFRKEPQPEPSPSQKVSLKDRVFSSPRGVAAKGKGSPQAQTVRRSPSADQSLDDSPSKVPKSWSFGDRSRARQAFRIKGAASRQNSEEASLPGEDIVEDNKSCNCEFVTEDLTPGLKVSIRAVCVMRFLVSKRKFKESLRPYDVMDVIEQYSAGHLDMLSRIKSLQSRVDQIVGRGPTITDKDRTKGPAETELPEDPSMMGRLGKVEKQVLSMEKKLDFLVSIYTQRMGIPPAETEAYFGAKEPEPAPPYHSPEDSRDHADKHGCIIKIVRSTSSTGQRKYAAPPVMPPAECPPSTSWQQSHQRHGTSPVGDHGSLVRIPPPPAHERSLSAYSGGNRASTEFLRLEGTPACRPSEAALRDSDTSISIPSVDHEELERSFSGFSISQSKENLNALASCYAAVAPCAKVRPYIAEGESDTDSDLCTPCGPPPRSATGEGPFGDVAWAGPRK
KCNQ2 inh = rat KCNQ2 potassium channel inhibitors, primary screen, cell-based, CHO-K1, FluxOR thallium flux, B-score. 310,000 tested, 1.1% active. B-score at 10 µM. AID 2156, 2009. Potassium voltage-gated channel subfamily KQT member 2 (Rattus norvegicus), O88943. 20 min; hits give low values;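 active = fluorescence ratio B-score at most minus 3 library SDs, with starting brightness B-score within 2 library SDs, cut at about -5.5 in these data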
An asterisk follows results filed as active; i = inactive; x = not tested or not shown. Rows were chosen to be rich in hits. Some 1.6% of all compounds tested hit in one or more screens of this group.

SMILES	KCNQ2 pot	KCNQ2 inh
CC(=O)NC(CC(=O)NC1CCCCCC1)c1ccccc1 (stereo not given)	1.4	i
COC(=O)C1CN(C(=O)COc2ccccc2C)c2ccccc2O1 (stereo not given)	x	i
CNC(=O)NC(=O)C(NC1CCCc2ccccc21)c1ccccc1 (stereo not given)	x	i
Cc1onc(-c2c(Cl)cccc2Cl)c1C(=O)N1CCOCC1	0.75	i
O=C(Nc1ccc(Br)cc1)/C(=C/c1cccc([N+](=O)[O-])c1)NC(=O)C1CCCCC1	-7.7	-7.7*
Cc1cc(OCC(=O)NCC(c2cccs2)N2CCOCC2)ccc1C(C)C (stereo not given)	x	i
CCCCN(C)C(=O)Cn1cnc2sc(C)c(S(=O)(=O)N3CCN(c4ccccc4OC)CC3)c2c1=O	2.3	i
CCC(Oc1cc(Cl)ccc1Cl)C(=O)N1CCCN(C)CC1 (stereo not given)	1.1	i
COc1ccc(-c2nnc(SC(C)C(=O)NCc3ccc4c(c3)OCO4)n2Cc2ccco2)cc1 (stereo not given)	-8.2	-8.2*
O=C(Nc1cccc(C(F)(F)F)c1)c1cccnc1N1CCN(c2ccccc2)CC1	-7	-7*
Clc1cccc(CSc2nnc(-c3ccccn3)n2Cc2ccco2)c1	-6.7	-6.7*
COC(=O)c1ccccc1S(=O)(=O)N1CCC(C(=O)OCc2ccc([N+](=O)[O-])cc2)CC1	x	i
Cc1ccc(C)c(OCc2nc3ccccc3[nH]2)c1	x	i
CCOC(=O)CC(=O)CSc1nc2ccc(OC)cc2cc1C	x	i
Cc1cccc(N2C(=O)c3ccc(C(=O)Nc4ccccn4)cc3C2=O)c1	0.05	i
O=C(NC1CCN(Cc2ccccc2)CC1)c1cccc(OC(F)F)c1	0.15	i
COc1cc2ccccc2cc1C(=O)Nc1sc2c(c1C(N)=O)CCN(C(C)C)C2	-5.9	-5.9*
CC(C)Oc1ccc(C(=O)NCCCNC(=O)c2cccnc2)cc1	x	i
COc1ccc(NC(=O)c2ccc3nc(-c4ccccc4)c(-c4ccccc4)nc3c2)c(OC)c1	x	i
CN1CCN(C2=Cc3ccc(Cl)cc3Sc3ccc(F)cc32)CC1	x	i
Cc1ccc(CSc2nnc(-c3ccc(NS(=O)(=O)c4ccccc4)cc3)o2)cc1	x	i
COc1ccc(/C(C)=N/Nc2cccc(C(=O)O)c2)cc1OC	x	i
CC1CCN(C(=O)C(Cc2ccccc2)n2cccc2)CC1 (stereo not given)	x	i
O=[N+]([O-])c1cccc(OCCCN2CCC(Cc3ccccc3)CC2)c1	-5.7	-5.7*
COc1ccc(/C=N/n2c(COc3ccccc3)n[nH]c2=S)cc1OC	x	i
SMILES	KCNQ2 pot	KCNQ2 inh
O=C1c2ccccc2C(Nc2ccc(Cl)cn2)N1c1ccccn1 (stereo not given)	-6.6	-6.6*
O=C(NCc1ccccc1F)c1ccncc1	1.1	i
CN(C(=O)CC1C(=O)NCCN1Cc1cccc(F)c1F)C1CC(C)(C)NC(C)(C)C1 (stereo not given)	1.8	i
CC[C@H](C)[C@H](NC(=O)OCc1ccccc1)C(=O)OCC(=O)Nc1ccc(N2CCOCC2)cc1	1	i
Cc1ccc2nc3c(cc2c1)c(NC(=O)c1ccccn1)nn3CC(C)C	-7.5	-7.5*
CCn1nc(C)c(CN2CCC(n3nccc3NC(=O)c3ccc4c(c3)OCO4)CC2)c1C	x	i
Cc1cccc(COCC(Cc2ccccc2)N2CCN(C(=O)c3cc(Cl)cc(Cl)c3)CCC2=O)c1 (stereo not given)	x	i
Cc1nnc(SC(C)C)n(N)c1=O	x	i
COc1ccc(NC(=S)N(C(C)C)C2CCN(C(C)C)CC2)cc1Cl	0.82	i
Cc1ccccc1N1CCN(C2CCCN(C(=O)c3noc4c3CCCC4)C2)CC1 (stereo not given)	x	i
CCOC(=O)C(NC(C)=O)C(=O)Nc1ccc(C(C)(C)C)cc1 (stereo not given)	x	i
O=C(CSc1nnnn1-c1ccccc1)NC1CCCc2ccccc21 (stereo not given)	x	i
COc1ccc(C(=O)C2CCCN(Cc3cccn3-c3ccc(Cl)cn3)C2)c(OC)c1 (stereo not given)	x	i
CN(c1ccccc1)S(=O)(=O)c1cccc(NC(=O)CSc2nncn2C)c1	0.07	i
C=C1CCN([C@@H](Cc2ccccc2)C(=O)NCc2ccc(Cl)c(Cl)c2)S(=O)(=O)c2ccccc21	-6.2	-6.2*
CN1CCN(S(=O)(=O)c2cccc(C(=O)Nc3cc(Cl)ccc3N3CCOCC3)c2)CC1	-7.5	-7.5*
O=C(CN(Cc1ccco1)S(=O)(=O)c1cccs1)Nc1ccccc1C(F)(F)F	-7	-7*
O=C(CC(=O)c1ccccc1)Nc1ccc(Cl)cc1	1.9	i
CCOc1ccc(S(=O)(=O)N(CC)CC(=O)NCc2ccccn2)cc1C	0.73	i
CCN(CC)CCN(C(=O)c1ccc(Br)s1)c1nc2cc3c(cc2s1)OCCO3	2	i
CCOc1cc(C(=O)N(CC)CC(=O)Nc2c(F)cccc2F)ccc1OCC(=O)N1CCCCC1	0.54	i
COC(=O)c1ccc(/C=N/N2CCN(Cc3ccc(C)cc3C)CC2)cc1	-7.8	-7.8*
CCOc1ccc(CNC(=O)CCS(=O)(=O)Cc2cccc(Cl)c2)cc1OC	1.4	i
CCCn1c(SCC#N)nc2c(c1=O)C1(CCCC1)Cc1ccccc1-2	-6.4	-6.4*
Cc1cc(OCc2cc(C(=O)N(C)CCOc3ccccc3)no2)cc(C)c1Cl	-5.7	-5.7*
SMILES	KCNQ2 pot	KCNQ2 inh
N#CCCCN1C(=O)C(=C(C#N)C#N)c2ccccc21	x	i
c1ccc(C2C/C(=N\N3CCOCC3)c3ccccc3O2)cc1 (stereo not given)	x	i
Cc1cccc(NC(=O)COC(=O)c2ccccc2SCC(=O)N2CCCC2)c1	1.6	i
N#C/C(=C\c1cc(Cl)ccc1O)C(=O)NC1CCCCC1	x	i
CC(=O)Nc1ccc(NC(=O)c2ccc(COc3ccccc3Br)o2)cc1	0.53	i
COC(=O)[C@H](CCSC)NC(=O)Nc1cc(OC)cc(OC)c1	x	i
CCOC(=O)C1CCCN(S(=O)(=O)Cc2ccc(Cl)cc2)C1 (stereo not given)	0.76	i
COc1ccc(NC(=O)c2coc(C)c2)cc1	0.18	i
Cc1ccc(C)c(N=Nc2nc3ccccc3n2C)c1	-6	-6*
COc1ccc(N(C)C(=O)CCC(=O)Nc2ccc3nc(N4CCOCC4)cc(C)c3c2)c(OC)c1	-7.8	-7.8*
CCCCC(=O)Nc1ccc(NCc2ccc(C)s2)cc1	30*	i
Cc1ccc(O)c(C(=O)c2cc(C(=O)NCCc3ccccc3)c(=O)n(CCc3ccccc3)c2)c1	-7.1	-7.1*
NC(=S)NN=C(Cc1ccccc1)Cc1ccccc1	-5.6	-5.6*
O=C(O)CCc1cc(I)c(Oc2ccc(O)c(I)c2)c(I)c1	32*	i
Cc1ccc(C(=O)N/C(=C\c2ccc(-c3cccc([N+](=O)[O-])c3)o2)C(=O)NCCCN(C)C)cc1	1.7	i
COc1ccc(NC(=O)C(Sc2nnc(-c3ccncc3)n2-c2ccccc2C)c2ccccc2)cc1Cl (stereo not given)	-5.5	-5.5*
COc1ccc(CCNC(=O)Cc2ccc(OCc3ccccc3)c(OC)c2[N+](=O)[O-])cc1OCc1ccccc1	-7.7	-7.7*
CC1CCN(CCC(=O)N/N=C/c2ccc([N+](=O)[O-])cc2)CC1	0.98	i
Cc1ccc(S(=O)(=O)NC(Cc2ccccc2)C(=O)O)cc1C (stereo not given)	1.6	i
CCOC(=O)c1cc(C(C)(C)C)oc1CNC(=O)c1c(C)oc2c1CCCC2	-6.1	-6.1*
CCC(=O)OCCNc1cc(Sc2nc3ccccc3s2)c2nonc2c1[N+](=O)[O-]	-7.5	-7.5*
